# PubChem BioAssay (EPA / NIEHS)
# Activity calls are given as the source filed them. How the source made its calls: active means hit-call score of the fitted dose curve at least 0.9, where 1 is the maximum; inactive means score below 0.9.
# Columns and labels:
# [1] = read-out: Tissue plasminogen activator (tPA), PLAT (gene 5327); assay: BSK_BE3C_tPA: BioMAP Diversity Plus: BE3C Assay for Tissue plasminogen activator (tPA) Biomarker Activity (AID 2283041); conditions: primary human bronchial epithelial cells; actives raise or lower the signal;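 on outcome: tPA level quantified by ELISA one day after compound addition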
# In short: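 tPA measured by ELISA 24 h after dosing human primary bronchial epithelial cells (BE3C system). Changes in either direction were fitted against DMSO. Parallel cultures were stained with SRB to flag overt cytotoxicity.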
# [2] = read-out: Interleukin-8 (IL8), CXCL8 (gene 3576); assay: BSK_CASM3C_IL8: BioMAP Diversity Plus: CASM3C Assay for Interleukin-8 (IL8) Biomarker Activity (AID 2283042); conditions: primary human coronary artery smooth muscle cells; actives raise or lower the signal;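 further: IL-8 protein level quantified by ELISA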
# [3] = read-out: Human Leukocyte Antigen - DR isotype (HLADR), HLA-DRA (gene 3122); assay: BSK_CASM3C_HLADR: BioMAP Diversity Plus: CASM3C Assay for Human Leukocyte Antigen - DR isotype (HLADR) Biomarker Activity (AID 2283043); conditions: primary human coronary artery smooth muscle cells; actives raise or lower the signal;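 further: cell-surface HLA-DR protein level quantified by ELISA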
# [4] = read-out: Macrophage colony-stimulating factor (MCSF), CSF1 (gene 1435); assay: BSK_CASM3C_MCSF: BioMAP Diversity Plus: CASM3C Assay for Macrophage colony-stimulating factor (MCSF) Biomarker Activity (AID 2283044); conditions: primary human coronary artery smooth muscle cells; actives raise or lower the signal;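 further: M-CSF protein amount quantified by ELISA after 24 h exposure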
# [5] = read-out: Low-density lipoprotein receptor (LDLR), LDLR (gene 3949); assay: BSK_CASM3C_LDLR: BioMAP Diversity Plus: CASM3C Assay for Low-density lipoprotein receptor (LDLR) Biomarker Activity (AID 2283045); conditions: primary human coronary artery smooth muscle cells; actives raise or lower the signal;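 further: LDLR protein level on the cell surface quantified by ELISA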
# [6] = read-out: Monocyte Chemoattractant Protein-1 (MCP1), CCL2 (gene 6347); assay: BSK_CASM3C_MCP1: BioMAP Diversity Plus: CASM3C Assay for Monocyte Chemoattractant Protein-1 (MCP1) Biomarker Activity (AID 2283046); conditions: primary human coronary artery smooth muscle cells; actives raise or lower the signal;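 further: MCP-1 level quantified by ELISA 24 h after dosing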
# [7] = BSK_CASM3C_Proliferation: Cell Proliferation Assessment in the BioMAP Diversity Plus: CASM3C Assay (AID 2283047); conditions: primary human coronary artery smooth muscle cells;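 further: sulforhodamine B total protein stain as relative cell number at 560 nm; sub-confluent cells exposed 48 h before staining; fitted both ways against DMSO so gain or loss of cell number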
# [8] = read-out: Monokine induced gamma interferon (MIG), CXCL9 (gene 4283); assay: BSK_CASM3C_MIG: BioMAP Diversity Plus: CASM3C Assay for Monokine induced gamma interferon (MIG) Biomarker Activity (AID 2283048); conditions: primary human coronary artery smooth muscle cells; actives raise or lower the signal;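 further: MIG protein level measured by ELISA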
# [9] = read-out: serum amyloid A (SAA), SAA1 (gene 6288); assay: BSK_CASM3C_SAA: BioMAP Diversity Plus: CASM3C Assay for serum amyloid A (SAA) Biomarker Activity (AID 2283049); conditions: primary human coronary artery smooth muscle cells; actives raise or lower the signal;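 further: SAA protein level quantified by ELISA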
# [10] = BSK_CASM3C_SRB: Viability Assessment in the BioMAP Diversity Plus: CASM3C Assay (AID 2283050); conditions: primary human coronary artery smooth muscle cells;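 further: total protein by SRB staining as cytotoxicity measure in parallel cultures; cells exposed to compound for 24 h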
# [11] = read-out: Thrombomodulin, THBD (gene 7056); assay: BSK_CASM3C_Thrombomodulin: BioMAP Diversity Plus: CASM3C Assay for Thrombomodulin Biomarker Activity (AID 2283051); conditions: primary human coronary artery smooth muscle cells; actives raise or lower the signal;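 further: thrombomodulin protein level measured by ELISA 24 h after dosing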
# [12] = read-out: Tissue Factor, F3 (gene 2152); assay: BSK_CASM3C_TissueFactor: BioMAP Diversity Plus: CASM3C Assay for Tissue Factor Biomarker Activity (AID 2283052); conditions: primary human coronary artery smooth muscle cells; actives raise or lower the signal;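 further: cell surface tissue factor protein level read by ELISA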
# [13] = read-out: Interferon-gamma inducible Protein 10 (IP10), CXCL10 (gene 3627); assay: BSK_hDFCGF_IP10: BioMAP Diversity Plus: hDFCGF Assay for Interferon-gamma inducible Protein 10 (IP10) Biomarker Activity (AID 2283053); conditions: primary human foreskin fibroblasts; actives raise or lower the signal
# In short: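 ELISA quantification of IP-10 after a 24 h chemical exposure of human dermal foreskin fibroblast primary cultures. Both increases and decreases versus DMSO fitted.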
# [14] = read-out: Urokinase-type plasminogen activator receptor (uPAR), PLAUR (gene 5329); assay: BSK_CASM3C_uPAR: BioMAP Diversity Plus: CASM3C Assay for Urokinase-type plasminogen activator receptor (uPAR) Biomarker Activity (AID 2283054); conditions: primary human coronary artery smooth muscle cells; actives raise or lower the signal;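 further: cell-surface uPAR protein level quantified by ELISA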
# [15] = read-out: Vascular cell adhesion molecule 1 (VCAM1), VCAM1 (gene 7412); assay: BSK_CASM3C_VCAM1: BioMAP Diversity Plus: CASM3C Assay for Vascular cell adhesion molecule 1 (VCAM1) Biomarker Activity (AID 2283055); conditions: primary human coronary artery smooth muscle cells; actives raise or lower the signal;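 further: VCAM-1 protein level quantified by ELISA on the cells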
# [16] = read-out: Collagen III, COL3A1 (gene 1281); assay: BSK_hDFCGF_CollagenIII: BioMAP Diversity Plus: hDFCGF Assay for Collagen III Biomarker Activity (AID 2283056); conditions: primary human foreskin fibroblasts; actives raise or lower the signal
# In short: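 Response relative to DMSO, fitted in both directions, reflects ELISA-measured collagen III in human primary skin fibroblasts 24 h after compound addition.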
# [17] = read-out: Epidermal growth factor receptor (EGFR), EGFR (gene 1956); assay: BSK_hDFCGF_EGFR: BioMAP Diversity Plus: hDFCGF Assay for Epidermal growth factor receptor (EGFR) Biomarker Activity (AID 2283057); conditions: primary human foreskin fibroblasts; actives raise or lower the signal
# In short: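 EGFR levels by ELISA in human dermal fibroblast cultures, 24 h post-treatment, fitted bidirectionally versus DMSO. Parallel wells stained with sulforhodamine B to detect overt cytotoxicity.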
# [18] = read-out: Interleukin-8 (IL8), CXCL8 (gene 3576); assay: BSK_hDFCGF_IL8: BioMAP Diversity Plus: hDFCGF Assay for Interleukin-8 (IL8) Biomarker Activity (AID 2283058); conditions: primary human foreskin fibroblasts; actives raise or lower the signal
# In short: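 Fibroblast monolayers (human foreskin, hDFCGF) received test chemical for 24 h before ELISA detection of IL-8; either increases or decreases relative to DMSO count as activity.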
# [19] = BSK_hDFCGF_Proliferation: Cell Proliferation Assessment in the BioMAP Diversity Plus: hDFCGF Assay (AID 2283059); conditions: primary human foreskin fibroblasts;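 further: curves fitted for both rise and fall of signal versus DMSO baseline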
# In short: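 Steps: dose primary human dermal fibroblasts (foreskin); […] fix in 10% TCA; stain with 0.1% SRB; read 560 nm; fit gain or loss of signal against DMSO.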
# [20] = read-out: Macrophage colony-stimulating factor (MCSF), CSF1 (gene 1435); assay: BSK_hDFCGF_MCSF: BioMAP Diversity Plus: hDFCGF Assay for Macrophage colony-stimulating factor (MCSF) Biomarker Activity (AID 2283060); conditions: primary human foreskin fibroblasts; actives raise or lower the signal
# In short: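 fibroblasts (human foreskin, primary), 24 h post-dose; M-CSF by ELISA; bidirectional fit, DMSO = baseline.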
smiles,measurement,setting,value
FC(F)C(F)(F)COCC1CO1 (stereo not given),outcome,[1],inactive
same,outcome,[2],inactive
same,outcome,[3],inactive
same,outcome,[4],inactive
same,outcome,[5],inactive
same,outcome,[6],inactive
same,outcome,[7],inactive
same,outcome,[8],inactive
same,outcome,[9],inactive
same,outcome,[10],inactive
same,outcome,[11],inactive
same,outcome,[12],inactive
same,outcome,[13],inactive
same,outcome,[14],inactive
same,outcome,[15],inactive
same,outcome,[16],inactive
same,outcome,[17],inactive
same,outcome,[18],inactive
same,outcome,[19],inactive
same,outcome,[20],inactive
COc1cc(C(C)C)c2c(c1)S(=O)(=O)N(COc1cc(=O)n3cccc(OCCN4CCCCC4)c3n1)C2=O,AC50,[1],3 µM (active)
same,outcome,[2],inactive
same,outcome,[3],inactive
same,outcome,[4],inactive
same,AC50,[5],3.65 µM (active)
same,outcome,[6],inactive
same,AC50,[7],6.18 µM (active)
same,outcome,[8],inactive
same,outcome,[9],inactive
same,outcome,[10],inactive
same,outcome,[11],inactive
same,outcome,[12],inactive
same,AC50,[13],6.1 µM (active)
same,outcome,[14],inactive
same,AC50,[15],5 µM (active)
same,outcome,[16],inactive
same,outcome,[17],inactive
same,outcome,[18],inactive
same,AC50,[19],5.44 µM (active)
same,AC50,[20],3.29 µM (active)
OCCOCCOCCO,outcome,[1],inactive
same,outcome,[2],inactive
same,outcome,[3],inactive
same,outcome,[4],inactive
same,outcome,[5],inactive
same,outcome,[6],inactive
same,outcome,[7],inactive
same,outcome,[8],inactive
same,outcome,[9],inactive
same,outcome,[10],inactive
same,outcome,[11],inactive
same,outcome,[12],inactive
same,outcome,[13],inactive
same,outcome,[14],inactive
same,outcome,[15],inactive
same,outcome,[16],inactive
same,outcome,[17],inactive
same,outcome,[18],inactive
same,outcome,[19],inactive
same,outcome,[20],inactive
